The campaign covered roughly 310,000 compounds. About 3,400 (1.1%) were called active.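 Rule for the calls: active = fluorescence ratio B-score at most minus 3 library SDs, with starting brightness B-score within 2 library SDs (cut at about -5.5 in these data); inactive = the rest, inconclusive results apart.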 Only a selection was taken, and actives are over-represented in it overall. Peptide text beside a SMILES is read from it. * marks the point of attachment. OPac = O=C(CO*)c1ccccc1; Bz = O=C(c1ccccc1)*
Molecular target: Potassium voltage-gated channel subfamily KQT member 2 (Rattus norvegicus) (UniProt O88943)
Assay: rat KCNQ2 potassium channel inhibitors, primary screen, cell-based, CHO-K1, FluxOR thallium flux, B-score (AID 2156)
Conditions: 20 min, at 10 µM; stronger effect = lower value

Chain of Potassium voltage-gated channel subfamily KQT member 2 (Rattus norvegicus) (O88943 whole entry, looked up): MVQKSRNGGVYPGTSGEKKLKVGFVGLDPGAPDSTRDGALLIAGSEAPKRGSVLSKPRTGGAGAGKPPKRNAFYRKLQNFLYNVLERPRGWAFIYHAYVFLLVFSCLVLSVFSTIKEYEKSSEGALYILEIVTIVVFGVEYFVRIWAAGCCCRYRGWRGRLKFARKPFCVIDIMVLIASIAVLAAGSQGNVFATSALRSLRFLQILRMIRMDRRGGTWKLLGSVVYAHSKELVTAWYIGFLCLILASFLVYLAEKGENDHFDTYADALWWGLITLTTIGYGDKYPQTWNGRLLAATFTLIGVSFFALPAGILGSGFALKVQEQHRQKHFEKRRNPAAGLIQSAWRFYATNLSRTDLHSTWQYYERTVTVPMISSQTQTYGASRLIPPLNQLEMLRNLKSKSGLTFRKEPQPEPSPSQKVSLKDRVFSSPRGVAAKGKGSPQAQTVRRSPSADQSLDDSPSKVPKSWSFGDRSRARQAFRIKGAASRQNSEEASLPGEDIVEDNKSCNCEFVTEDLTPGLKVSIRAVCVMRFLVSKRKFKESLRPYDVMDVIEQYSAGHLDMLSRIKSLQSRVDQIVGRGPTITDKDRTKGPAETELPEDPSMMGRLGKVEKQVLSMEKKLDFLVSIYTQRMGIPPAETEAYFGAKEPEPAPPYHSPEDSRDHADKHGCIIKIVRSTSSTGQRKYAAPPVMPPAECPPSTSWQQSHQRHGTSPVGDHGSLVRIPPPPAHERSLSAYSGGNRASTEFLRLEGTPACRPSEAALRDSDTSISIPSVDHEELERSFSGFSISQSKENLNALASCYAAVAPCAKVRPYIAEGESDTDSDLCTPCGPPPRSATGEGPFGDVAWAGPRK

Structure (SMILES) | B-score
COCCn1c(SC(C)C(=O)NC2CC2)nnc1-c1cccc(C)c1 (stereo not given) | inactive
CN(c1ccc(OCC(=O)O)cc1)S(=O)(=O)c1ccc2ccccc2c1 | -1.18 (inactive)
CCc1noc(C)c1C(=O)Nc1nc(-c2ccccc2)cs1 | -0.22 (inactive)
CC(=O)n1cc([C@H]2C=C(C(=O)N3CCOCC3)O[C@@H](OCc3ccc(CO)cc3)C2)c2ccccc21 | -4.18 (inactive)
COc1ccccc1NC(=O)CSc1nnc(-c2ccoc2C)n1CCc1ccccc1 | -8.21 (active)
Cc1csc(=O)n1CC(=O)OCC(=O)N(CC(C)C)c1c(N)n(Cc2ccccc2)c(=O)[nH]c1=O | inactive
COc1cccc(-c2nc(S(=O)(=O)c3ccccc3)c(N3CCOCC3)o2)c1 | inactive
Cc1c(CN2CC[C@@H](N3CCN(c4ccccn4)CC3)[C@H](O)C2)[nH]c2ccc(F)cc12 | -0.01 (inactive)
COc1cccc(NC(=O)CN(C)C(=O)CSCc2nc3scc(-c4cccs4)c3c(=O)[nH]2)c1 | inactive
CC1(C)C=Cc2c(ccc3c2OC[C@@H](c2ccc(O)cc2O)C3)O1 | -5.7 (active)
COCCN1C(=O)c2oc3c(C)cc(C)cc3c(=O)c2C1c1cccc(O)c1 (stereo not given) | -6.4 (active)
Nc1ccccc1SCc1cc([N+](=O)[O-])cc2c1OCOC2 | -0.29 (inactive)
CN(C(=O)CN1C(=O)NC(C)(CCc2ccccc2)C1=O)c1ccccc1 (stereo not given) | inactive
Cc1cccc(N2CCN(C(c3ccc(N(C)C)cc3)c3nnnn3C(C)(C)C)CC2)c1C (stereo not given) | -6.02 (active)
Fc1ccccc1C(c1nnnn1Cc1ccc2c(c1)OCO2)N1CCN(Cc2ccccc2)CC1 (stereo not given) | -1.43 (inactive)
CSCc1cc(N(C)C)nc(SCc2ccc(Cl)cc2Cl)n1 | -9.71 (active)
Cc1ccc2c(c1)N(C(=O)CCC(=O)N1CCc3ccccc3C1)CCO2 | -5.74 (active)
Cc1ccc(NS(=O)(=O)c2ccc(C(=O)NCCCN3CCOCC3)cc2)cc1 | -0.52 (inactive)
Cc1ccc(-c2cnc(NC(=O)CCC(=O)N(C)Cc3ccccc3)n2C)cc1 | -7.93 (active)
O=C(c1cncc(Br)c1)N1CCN(c2ccc([N+](=O)[O-])cc2)CC1 | -4.15 (inactive)
Cc1cc(OCC(=O)Nc2c(C)n(C)n(-c3ccccc3)c2=O)ccc1[N+](=O)[O-] | -0.54 (inactive)
COc1ccc(S(=O)(=O)NCCCc2ccccc2)cc1 | inactive
O=C(Nc1ccc(S(=O)(=O)N2CCCCC2)cc1)C1CCN(C(=O)c2ccc(F)cc2)CC1 | -0.91 (inactive)
CCCn1c(C)cc(/C=C(\C#N)C(=O)OCC(=O)N(C)c2c(N)n(Cc3ccccc3)c(=O)[nH]c2=O)c1C | -0.77 (inactive)

Structure (SMILES) | B-score
CC(=O)Nc1ccc(NC(=O)CSc2nnnn2C2CCCCC2)cc1 | -0.45 (inactive)
CCOC(=O)c1c(NC(=O)Cn2nc(C(F)(F)F)cc2C)sc2c1CCC2 | -0.09 (inactive)
Cc1ccc(CNS(=O)(=O)CCNC(=O)c2ccccc2)cc1 | inactive
COc1ccc(F)cc1S(=O)(=O)NCC(c1ccc2c(c1)OCO2)N1CCN(C)CC1 (stereo not given) | -0.58 (inactive)
COc1ccccc1C(=O)NC(=O)COC(=O)C1CC1 | inactive
COc1cccc(CNc2nc3nc4c(c(=O)n3[nH]2)CCC4)c1 | inactive
O=C(c1cc(-c2ccc(Cl)s2)nc2ccccc12)N1CCOCC1 | -6 (active)
CC(=O)N1CCN(C(=O)c2cc(-c3ccc(Cl)s3)nc3ccccc23)CC1 | inactive
COc1ccc(C2CC(c3cccs3)=NN2C(=O)COC(=O)c2cc3ccccc3cc2O)cc1OC (stereo not given) | inactive
Cc1cc(Cl)c2oc(C(=O)N3CCC(O)(c4ccccc4)CC3)c(C)c2c1 | -2.12 (inactive)
Cc1cc(C(=O)NNC(=O)c2cccc(S(=O)(=O)N3CCOCC3)c2)c2ccccc2n1 | -0.22 (inactive)
CC1=CC(C)(C)Nc2ccc(OC(=O)C(Cc3ccccc3)N3C(=O)C4CCCCC4C3=O)cc21 (stereo not given) | -7.42 (active)
O=C(CSc1nc(=O)n2ccccc2n1)Nc1ccc2c(c1)OCCO2 | -1.2 (inactive)
COc1ccc(Cl)cc1NS(=O)(=O)c1cccc(C(=O)NC2CCC(O)CC2)c1 (stereo not given) | inactive
CCN(CC)CCn1c2c(c(SCC(=O)Nc3nc4ccccc4s3)nc1=O)CCCC2 | -0.49 (inactive)
Cc1cc(Cl)c2oc(C(=O)NC(C)c3ccncn3)c(C)c2c1 (stereo not given) | inactive
C=CCOC(=O)C1=C(C)NC(SCC(=O)OCC)=C(C#N)C1c1ccc(C)cc1 (stereo not given) | -6.37 (active)
Cc1c(NC(=O)C(C)OC(=O)c2c3c(nc4ccccc24)CCC(C)C3)c(=O)n(-c2ccccc2)n1C (stereo not given) | inactive
O=C(C1=C[C@H](c2ccc(C(F)(F)F)cc2)C[C@H](OCc2ccc(CO)cc2)O1)N1CCN(Cc2ccccc2)CC1 | -2.67 (inactive)
Cc1csc2nc(O)c(C(=O)NCCN3CCOCC3)c(=O)n12 | inactive
O=C(Nc1cc(Cl)ccc1N1CCOCC1)c1ccc(N2CCCC2=O)cc1 | inactive
O=C(COc1coc(CN2CCN(c3ccccc3F)CC2)cc1=O)N1CCc2ccccc21 | inactive
COc1ccc(NC(=O)N2CCCC2C(=O)NCc2ccccc2Cl)cc1 (stereo not given) | -1.43 (inactive)
Cc1ccc(C(=O)NNC(=O)C(C)Oc2ccc3ccccc3c2)o1 (stereo not given) | inactive

Structure (SMILES) | B-score
O=C(Nc1cccc(F)c1)NC1CCCCCCC1 | -1.17 (inactive)
CC(C)CN(C(=O)Cn1c(=O)cnc2ccccc21)C1CCS(=O)(=O)C1 (stereo not given) | -1.5 (inactive)
CCC1(c2ccccc2)NC(=O)N(CC(=O)Nc2ccccc2C(=O)NC2CCCC2)C1=O (stereo not given) | inactive
CC(=O)c1c(-c2ccccc2)c2ccccc2[nH]c1=O | -0.37 (inactive)
CC(Oc1ccc(F)cc1)C(=O)Nc1ccccc1C(=O)NC1CC1 (stereo not given) | -1.68 (inactive)
CCOC(=O)C1=C(C)Nc2sc(C(=O)c3ccc(Br)cc3)c(N)c2C1c1ccc(C(=O)OC)cc1 (stereo not given) | -6.56 (active)
COc1ccccc1CNC(=O)CSc1nc(=O)n(Cc2ccncc2)c2c1CCC2 | -0.12 (inactive)
Cc1cc(OCCCCOc2ccc(C#N)cc2)ccc1[N+](=O)[O-] | -6.09 (active)
COc1ccc(S(=O)(=O)N2CCOC23CCN(S(=O)(=O)c2ccc([N+](=O)[O-])cc2)CC3)cc1 | -0.03 (inactive)
CC1(c2cccc([N+](=O)[O-])c2)CC(C)(C)N(C(=O)c2ccccc2)c2ccccc21 (stereo not given) | -7.53 (active)
CCCCCCCCCCCCN1C(=O)CSC1c1cccnc1 (stereo not given) | -6.52 (active)
CC1CN(c2nc(Nc3ccccc3)nc(N)c2[N+](=O)[O-])CC(C)O1 (stereo not given) | -0.73 (inactive)
C=CCn1c(SCc2c(C)noc2C)nc2sc3c(c2c1=O)CCC(C)C3 (stereo not given) | -3.13 (inactive)
Cc1cc(C(=O)Nc2ccccc2N2CCOCC2)c2ccccc2n1 | -6.19 (active)
COc1ccc(NC(=O)CN(C)C(=O)CC2CCCCC2)cc1 | -0.05 (inactive)
COc1ccc(NC(=O)c2cc(-c3cc(OC)c(OC)c(OC)c3)nc3ccccc23)c(OC)c1 | -5.97 (active)
O=C(Nc1ccccc1Cl)Nn1cnnc1 | inactive
Cc1ccc(S(=O)(=O)CC(=O)NC(C)c2ccccc2)cc1 (stereo not given) | -0.01 (inactive)
CCOc1ccc(NC(=O)COc2ccc(C(=O)NC3CCCc4ccccc43)cc2OC)cc1 (stereo not given) | inactive
Cc1ccc(SCC(=O)Nc2ccc3c(c2)OCCO3)cc1 | inactive
Cc1cccc(-c2nc(Nc3ccc(O)cc3)c3ccccc3n2)c1 | -3.05 (inactive)
O=C(CNC(=O)c1ccccc1)NCC(=O)OCC(=O)c1ccccc1 (Bz-Gly-Gly-OPac) | inactive
Cc1ccc(Cl)c(OCC(=O)N(C)CC(=O)Nc2ccc(N3CCOCC3)cc2)c1 | inactive
CC1CN(C(=O)COC(=O)c2cccc(NS(=O)(=O)c3ccccc3)c2)CC(C)O1 (stereo not given) | inactive

Structure (SMILES) | B-score
O=C(NCC1CCCO1)c1cc(-c2ccccc2)nc2ccccc12 (stereo not given) | inactive
Cn1c(-c2ccc(F)cc2)cnc1SCC(=O)NNC(=O)Cc1ccccc1 | inactive
CCN1C(=O)[C@@H]2[C@@H](c3ccc(-c4ccc(OC)cc4)c(OC)c3)N3CCC[C@@]3(C(=O)OC)[C@@H]2C1=O | inactive
COc1ccc(Cl)cc1NC(=O)COC(=O)C(CC(C)C)N1C(=O)C2CC=CCC2C1=O (stereo not given) | -5.8 (active)
O=C(Nc1cn(-c2ccccc2)nc1-c1ccccc1)c1ccccc1 | -2.94 (inactive)
CCOC(=O)C1=C(NC(=S)NC(=O)c2ccccc2)c2ccccc2CC1(C)C | -1.51 (inactive)
Clc1cccc(-c2nc3nc4ccccc4nc3n2Cc2ccco2)c1 | -9.06 (active)
O=C(COC(=O)c1cccs1)Nc1ccccc1Cl | -0.17 (inactive)
COc1ccc(/C(C)=N/NC(=O)CCC(=O)Nc2ccc(Cl)cc2Cl)c(OC)c1 | -2.5 (inactive)
O=C(NCc1ccccc1Cl)C1CCCN1S(=O)(=O)c1ccc(F)cc1 (stereo not given) | -6.35 (active)
C#CCNC(=O)[C@H](Cc1ccc(C(=O)c2ccccc2)cc1)NC(=O)OC(C)(C)C | inactive
CCOc1cc(N2CCOCC2)c(OCC)cc1NC(=O)COc1cccc(Cl)c1 | inactive
CN(C)CCn1c2c(c(SCC(=O)Nc3ccccc3C(F)(F)F)nc1=O)CCCC2 | -0.04 (inactive)
CCOC(=O)C(Cc1ccc(N)cc1)N1C(=O)c2ccccc2C1=O (stereo not given) | inactive
COCCNC(=O)COc1ccc(N(C)S(=O)(=O)c2ccc3ccccc3c2)cc1 | inactive
COc1ccc(-c2ccc3nnc(SCC(=O)Nc4ccc(NC(C)=O)cc4)n3n2)cc1 | -0.47 (inactive)
O=C(Nc1ccccc1N1CCOCC1)c1csc2c1CCCC2 | -4.47 (inactive)
COc1ccccc1NC(=O)COC(=O)c1ccccc1SCC(=O)N1CCCC1 | inactive
COc1ccc(Cl)cc1NC(=O)CN(C)Cc1ccc(OC)c(OC)c1 | -7.16 (active)
CCc1ccc(CN2C(=O)c3ccccc3C2C(=O)NCC2CCCO2)cc1 (stereo not given) | inactive
N#Cc1c(NC(=O)CCCN2C(=O)c3ccccc3C2=O)oc(-c2ccccc2)c1-c1ccccc1 | -1.14 (inactive)
CNS(=O)(=O)c1cccc(C(=O)NC2CCCc3ccccc32)c1 (stereo not given) | -2.62 (inactive)
Cc1ccc(N=C2SCCCN2C(=O)c2cccc(N3C(=O)CCC3=O)c2)cc1Cl | inactive

Source: PubChem BioAssay AID2156 (Johns Hopkins Ion Channel Center, 2009)
